According to PubChem BioAssay (NCI):
About 83,000 compounds went through this panel and 20% of them were active in at least one assay; those are over-represented in the sample as a whole.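 Treatment: one concentration, 48 hours, 96-well format. Scoring: percent growth, with anything below 10 considered active.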 Values without a mark were called inactive. The source made the active and inactive calls.

Each molecule was assayed on MDA-MB-468 breast (assay: NCI-60 one-dose screen, 48 h (100 = growth as untreated, 0 = no growth, -100 = all killed)). Conditions: 10 µM unless noted.

For `C=C(C)[C@@H]1CC[C@]2(COC3CCCCO3)CC[C@]3(C)[C@H](CC[C@@H]4[C@@]5(C)C=C(C=O)C(=O)C(C)(C)[C@@H]5CC[C@]43C)[C@@H]12` (stereo not given in full), the growth was -53.1% (active).
With `CCN1C(=O)N(CC)C2C1NN=c1s/c(=C3\C(=O)N(CC(C)C)c4ccccc43)c(=O)n12` (stereo not given) the growth was 6% (active).
With `Clc1ccc(-c2nc(-c3cccs3)cn3ccnc23)cc1` the growth was -11.1% (active).
With `CC(=O)Nc1cc(F)cc(-c2ccc3[nH]cc(-c4ccccc4)c3n2)c1` the growth was -21.9% (active).
`O=C(Nc1ccc(Cl)c(Cl)c1)Nc1ccc(Cl)c([N+](=O)[O-])c1` was tested, and the growth was -19% (active).

Point of comparison: `COc1cc(-c2c(-c3ccccc3)c[nH]c2C(=O)NCCCO)c(OC)c2c1OCO2`, growth 102%. Against it:
- N=c1ccn2c(n1)O[C@@H]1[C@@H](O)[C@H](CO)O[C@@H]12 — lower, 77.1%
- C/C(=N\NC(=O)c1ccncc1)c1ccc(N)cc1 — lower, 97.1%
- CCC1CCc2nc3sc(C(=O)Nc4cccc(C)c4)c(N)c3cc2C1 (stereo not given) — lower, 44.5%
- COc1ccc(S(=O)(=O)N(C(C)=O)c2ccccc2/C=C/c2cc[n+]([O-])cc2)cc1 — lower, 10.8%
- COc1ccc(-c2nnc(-c3c(-c4ccccc4)nc4ncccn34)o2)cc1OC — lower, 99.1%
- NC(N)=N/N=C(/c1ccccc1)c1ccccc1F — lower, 29.1%
- CCN1CCN(CC(=O)Nc2nc3ccc(NCc4ccc(Br)cc4)cc3s2)CC1 — lower, 61.1%
- CCc1cccc2c1S/C(=C/c1ccc(OC)cc1)C2=O — lower, 27.3%
- CCOC(=O)c1ccc(NCCC(=O)O)cc1 — lower, 95.5%
- CCCCOCc1cc(CN2CCN(C)CC2)c(O)c2ncccc12 — lower, 46.1%
- O=C(CCCCNC(=O)c1cc(=O)c(O)co1)Nc1ccccc1 — lower, 35%
- CCN1CCN(C(=S)SCC(=O)Nc2nc3ccc(C)cc3s2)CC1 — higher, 104%
- CC(C)N1C(=O)S/C(=C2/SC(=O)N(C(C)C)C2=O)C1=O — lower, 94.5%
- O=C(NNc1ccccc1)c1ncc[nH]1 — lower, 75.6%
- CSc1ccc(/C(=N/N=C(N)N)c2ccccc2)cc1 — lower, 44.8%
- COc1cc(/C=N/NC(=O)c2cnn3c2NC(c2ccccc2)C3)ccc1OC1CCCC1 (stereo not given) — lower, 23.3%
- CC(=O)Nc1ccc(S(=O)(=O)N2C(=O)CCC2C(=O)Nc2ccc(Br)cc2)cc1 (stereo not given) — lower, 20.6%
- OCc1ncc(-c2ccccc2)s1 — higher, 104%
- COc1cc(-c2csc(NC(=O)Nc3cccc(C(F)(F)F)c3)n2)cc(OC)c1OC — lower, 19.3%
- CCC(C)(C)C(=O)O[C@H]1C[C@@H](C)C=C2C=C[C@H](C)[C@H](CC[C@@H]3CC(SCCN)CC(=O)O3)[C@H]21 (stereo not given in full) — lower, 90.3%
- Nc1nc(N)c2c(n1)NC(c1cccc(Nc3ccnc4cc(C(F)(F)F)ccc34)c1)CC(c1ccc(Br)cc1)=N2 (stereo not given) — lower, 41.9%
- O=C1ON=[N+](c2ccc(Cc3ccc([N+]4=NOC(=O)C4CN4CCOCC4)cc3)cc2)C1CN1CCOCC1 (stereo not given) — lower, 11.4%
- O=c1c2cc(F)ccc2sc2c(Nc3ccncc3)nc3ccccc3c12 — lower, 27.8%
- COc1ccc(/C=N/NC(=O)c2cnn3c2NC(c2ccccc2)C3)cc1OC1CCCC1 (stereo not given) — lower, 91.1%
- c1ncc2[nH]cnc2n1 — lower, 96%
- CC1=NN(c2cccc(Cl)c2)C(=O)/C1=C\c1cn(-c2nc(N3CCOCC3)nc(N3CCOCC3)n2)c2ccccc12 — lower, 95.9%
- COc1ccc2c(c1)oc1c(C)c3c(c(C)c12)C(=O)N(CCN1CCOCC1)C3=O — higher, 106%
- O=C(/C=C/c1ccc(Cl)cc1)c1ccc(Nc2nc(NCCO)nc(Nc3ccc(Cl)cc3)n2)cc1 — lower, 68.4%
- O=C(c1ccccc1)C(Br)C(Br)c1ccccc1 (stereo not given) — lower, 72.3%
- FC(F)(F)c1ccc(-c2cnc(-n3cc(COCCN4CCCCC4)nn3)nc2NC2CCCCCC2)cc1 — lower, 16.1%
- Nc1c(C(=O)Nc2c(Cl)cccc2Cl)sc2nc3c(cc12)CCCC3 — lower, 82.3%
- O=C(N=c1n(-c2ccccc2)nc2n1CCN2C1=NCCN1)c1ccc(Cl)cc1 — lower, 50.3%
- CCCCCOC(=O)c1cccc(NC(=O)CN(CC)CC)c1 — higher, 106%
- O=C(Nc1ccc(NC(=O)c2cc(=O)[nH]c3ccccc23)cc1)Nc1cccc(C(F)(F)F)c1 — lower, 24.6%
